In ChEMBL document CHEMBL4296182, “CO-ADD screening of NIH NCI Diversity Set V”:
For part of these data: Entries with a potency or affinity are not part of this list.

Key:
Staphylococcus aureus = test: Antibacterial activity against Staphylococcus aureus MRSA ATCC 43300 (CO-ADD:GP_020); MIC in CAMBH media using NBS plates, by Resazurin F(560/590); type: functional; conditions: Concentration 20 uM, ASSAY_TEST Inhibition of Bacterial Growth, detection method Resazurin, Fluorescence (ex560/em590), MEDIA CAMHB, plate type 384well, CORNING #3640, time 18 hr
Acinetobacter baumannii = test: Antibacterial activity against Acinetobacter baumannii ATCC 19606 (CO-ADD:GN_034); MIC in CAMBH media using NBS plates, by Resazurin F(560/590); type: functional; conditions: Concentration 20 uM, ASSAY_TEST Inhibition of Bacterial Growth, detection method Resazurin, Fluorescence (ex560/em590), MEDIA CAMHB, plate type 384well, CORNING #3640, time 18 hr
Escherichia coli = test: Antibacterial activity against Escherichia coli ATCC 25922 (CO-ADD:GN_001); MIC in CAMBH media using NBS plates, by Resazurin F(560/590); type: functional; conditions: Concentration 20 uM, ASSAY_TEST Inhibition of Bacterial Growth, detection method Resazurin, Fluorescence (ex560/em590), MEDIA CAMHB, plate type 384well, CORNING #3640, time 18 hr
Klebsiella pneumoniae = conditions: Concentration 20 uM; ASSAY_TEST Inhibition of Bacterial Growth; detection method Absorption (OD600); MEDIA CAMHB; plate type 384well; NBS; CORNING #3640; time 18 hr
Candida albicans = conditions: 20 µM
Cryptococcus neoformans = conditions: Concentration 20 uM; ASSAY_TEST Inhibition of Fungal Growth; detection method Resazurin; Absorption (OD600-OD570); plate type 384well; NBS; CORNING #3640

## NCC(=O)c1cccc2ccc[n+]([O-])c12
Staphylococcus aureus
  Inhibition: 9.77%
Acinetobacter baumannii
  Inhibition: 5.17%
Escherichia coli
  Inhibition: 0.84%
Klebsiella pneumoniae
  Inhibition: 20.91%
Candida albicans
  Inhibition: 0.31%
Cryptococcus neoformans
  Inhibition: -8.51%

## COc1cc2c(c(OC)c1O)C(=O)CO2
Staphylococcus aureus
  Inhibition: -11.73%
Acinetobacter baumannii
  Inhibition: -8.29%
Escherichia coli
  Inhibition: -0.75%
Klebsiella pneumoniae
  Inhibition: 1.47%
Candida albicans
  Inhibition: 3.59%
Cryptococcus neoformans
  Inhibition: -3.51%

## CC(=O)Nc1ccc(Cc2nc3c(=O)n(C)c(=O)n(C)c3[nH]2)cc1
Staphylococcus aureus
  Inhibition: 10.98%
Acinetobacter baumannii
  Inhibition: -13.87%
Escherichia coli
  Inhibition: 3.26%
Klebsiella pneumoniae
  Inhibition: 6.41%
Candida albicans
  Inhibition: 3.5%
Cryptococcus neoformans
  Inhibition: -7.42%

## CSc1nc2cc(S(=O)(=O)N3CCCCC3)ccc2s1
Staphylococcus aureus
  Inhibition: 2.12%
Acinetobacter baumannii
  Inhibition: 9.92%
Escherichia coli
  Inhibition: -7.83%
Klebsiella pneumoniae
  Inhibition: 10.24%
Candida albicans
  Inhibition: 7.84%
Cryptococcus neoformans
  Inhibition: 2.72%

## CO/N=C1/C=C(C)C(=O)C(C)=C1C
Staphylococcus aureus
  Inhibition: 4.57%
Acinetobacter baumannii
  Inhibition: -1.27%
Escherichia coli
  Inhibition: 14.83%
Klebsiella pneumoniae
  Inhibition: 1.18%
Candida albicans
  Inhibition: -2%
Cryptococcus neoformans
  Inhibition: -4.8%

## CCCCCC(=O)N1CCCC1
Staphylococcus aureus
  Inhibition: 12.42%
Acinetobacter baumannii
  Inhibition: -13.64%
Escherichia coli
  Inhibition: 4.47%
Klebsiella pneumoniae
  Inhibition: 10.8%
Candida albicans
  Inhibition: 0.29%
Cryptococcus neoformans
  Inhibition: -1.54%

## CC(=O)Nc1ccc(OCCOc2ccc([N+](=O)[O-])cc2)cc1
Staphylococcus aureus
  Inhibition: 16.53%
Acinetobacter baumannii
  Inhibition: 7.01%
Escherichia coli
  Inhibition: 2.93%
Klebsiella pneumoniae
  Inhibition: 10.72%
Candida albicans
  Inhibition: -1.95%
Cryptococcus neoformans
  Inhibition: -16.57%

## Cc1nc(N)nc(Cl)c1CCC1OCCO1
Staphylococcus aureus
  Inhibition: 7.04%
Acinetobacter baumannii
  Inhibition: -8.91%
Escherichia coli
  Inhibition: 8.75%
Klebsiella pneumoniae
  Inhibition: 6.29%
Candida albicans
  Inhibition: 2.66%
Cryptococcus neoformans
  Inhibition: -6.74%

## C=CCOc1c(CCC)cc(CCC)cc1C(N)=O
Staphylococcus aureus
  Inhibition: 13.21%
Acinetobacter baumannii
  Inhibition: 14.83%
Escherichia coli
  Inhibition: 1.32%
Klebsiella pneumoniae
  Inhibition: 19.26%
Candida albicans
  Inhibition: 5.23%
Cryptococcus neoformans
  Inhibition: -4.27%

## COc1ccc2nc3cc(Cl)ccc3c(Nc3cc(C(C)C)c(O)cc3C)c2c1
Staphylococcus aureus
  Inhibition: 18.28%
Acinetobacter baumannii
  Inhibition: -16.67%
Escherichia coli
  Inhibition: 18.01%
Klebsiella pneumoniae
  Inhibition: 9.53%
Candida albicans
  Inhibition: -0.84%
Cryptococcus neoformans
  Inhibition: -12.42%

## CCCCCCCCCCC(C(=O)O)C1(C(=O)O)CCC(=O)O1 (centres undefined)
Staphylococcus aureus
  Inhibition: 8.92%
Acinetobacter baumannii
  Inhibition: 10.41%
Escherichia coli
  Inhibition: 4.35%
Klebsiella pneumoniae
  Inhibition: 3.55%
Candida albicans
  Inhibition: 8.22%
Cryptococcus neoformans
  Inhibition: -9.1%

## Nc1ccc(Oc2ccc(N)c([N+](=O)[O-])c2)cc1[N+](=O)[O-]
Staphylococcus aureus
  Inhibition: 19.29%
Acinetobacter baumannii
  Inhibition: -5.09%
Escherichia coli
  Inhibition: 4.4%
Klebsiella pneumoniae
  Inhibition: 9.85%
Candida albicans
  Inhibition: 10.1%
Cryptococcus neoformans
  Inhibition: -3.81%

## Cc1ccc(/N=N/c2c(O)c3ccccc3[nH]c2=O)c(S(=O)(=O)N(C)C)c1
Staphylococcus aureus
  Inhibition: 12.78%
Acinetobacter baumannii
  Inhibition: 7.24%
Escherichia coli
  Inhibition: 9.06%
Klebsiella pneumoniae
  Inhibition: 6.43%
Candida albicans
  Inhibition: -0.31%
Cryptococcus neoformans
  Inhibition: -5.24%

## c1ccc(Sc2ncccn2)nc1
Staphylococcus aureus
  Inhibition: 20.57%
Acinetobacter baumannii
  Inhibition: -8.37%
Escherichia coli
  Inhibition: 7.64%
Klebsiella pneumoniae
  Inhibition: 5.74%
Candida albicans
  Inhibition: 3.74%
Cryptococcus neoformans
  Inhibition: -10.47%

## CN(C)c1ccc(/C=N/NC(=O)c2cnc3ccccc3c2)cc1
Staphylococcus aureus
  Inhibition: 17.84%
Acinetobacter baumannii
  Inhibition: 9.63%
Escherichia coli
  Inhibition: 3.71%
Klebsiella pneumoniae
  Inhibition: 14.91%
Candida albicans
  Inhibition: 2.44%
Cryptococcus neoformans
  Inhibition: 3.68%

## Cc1cc(=O)[nH]/c(=N/N=C2/CCCCC2C)[nH]1 (centres undefined)
Staphylococcus aureus
  Inhibition: 22.54%
Acinetobacter baumannii
  Inhibition: -10.76%
Escherichia coli
  Inhibition: 10%
Klebsiella pneumoniae
  Inhibition: 5.45%
Candida albicans
  Inhibition: -3.38%
Cryptococcus neoformans
  Inhibition: -9.25%

## C=CCNC(S)=NCC
Staphylococcus aureus
  Inhibition: 0.32%
Acinetobacter baumannii
  Inhibition: -1.02%
Escherichia coli
  Inhibition: 11.35%
Klebsiella pneumoniae
  Inhibition: 13%
Candida albicans
  Inhibition: 0.61%
Cryptococcus neoformans
  Inhibition: -1.87%

## Oc1nc2[nH]c(Cl)nc(Cl)c-2n1
Staphylococcus aureus
  Inhibition: 12.09%
Acinetobacter baumannii
  Inhibition: -10.58%
Escherichia coli
  Inhibition: 13.78%
Klebsiella pneumoniae
  Inhibition: 9.63%
Candida albicans
  Inhibition: -2.33%
Cryptococcus neoformans
  Inhibition: -19.04%

## CC(=O)[C@H]1CC[C@H]2[C@@H]3CCC4=CC(=O)CC[C@]4(C)[C@@]3(F)[C@@H](O)C[C@]12C
Staphylococcus aureus
  Inhibition: 0.89%
Acinetobacter baumannii
  Inhibition: -16.68%
Escherichia coli
  Inhibition: 9.76%
Klebsiella pneumoniae
  Inhibition: 7.06%
Candida albicans
  Inhibition: 0.8%
Cryptococcus neoformans
  Inhibition: -7.75%

## O=[N+]([O-])c1ccc(Sc2ncccn2)c([N+](=O)[O-])c1
Staphylococcus aureus
  Inhibition: -0.05%
Acinetobacter baumannii
  Inhibition: -11.01%
Escherichia coli
  Inhibition: 5.58%
Klebsiella pneumoniae
  Inhibition: 8.38%
Candida albicans
  Inhibition: 12.9%
Cryptococcus neoformans
  Inhibition: -3.06%

## CN(C)S(=O)(=O)Nc1ccccn1
Staphylococcus aureus
  Inhibition: 6.72%
Acinetobacter baumannii
  Inhibition: 9.21%
Escherichia coli
  Inhibition: -0.96%
Klebsiella pneumoniae
  Inhibition: 17.6%
Candida albicans
  Inhibition: 5.95%
Cryptococcus neoformans
  Inhibition: -3.86%

## O=C(/C=C/c1ccccc1Cl)c1ccc(O)cc1
Staphylococcus aureus
  Inhibition: 3.85%
Acinetobacter baumannii
  Inhibition: 0.76%
Escherichia coli
  Inhibition: -16.06%
Klebsiella pneumoniae
  Inhibition: 19.85%
Candida albicans
  Inhibition: 14.7%
Cryptococcus neoformans
  Inhibition: 8.89%

## COC(=O)c1ccc(C(=O)OC)c(O)n1
Staphylococcus aureus
  Inhibition: 3.27%
Acinetobacter baumannii
  Inhibition: 9.07%
Escherichia coli
  Inhibition: 2.76%
Klebsiella pneumoniae
  Inhibition: 7.35%
Candida albicans
  Inhibition: 0.7%
Cryptococcus neoformans
  Inhibition: -5.98%

## COC(=O)c1ccc(Cn2cnc3c(Cl)ncnc32)cc1
Staphylococcus aureus
  Inhibition: -16.45%
Acinetobacter baumannii
  Inhibition: 0.57%
Escherichia coli
  Inhibition: -10.62%
Klebsiella pneumoniae
  Inhibition: 2.87%
Candida albicans
  Inhibition: -1.99%
Cryptococcus neoformans
  Inhibition: 15.29%
